Source: PubChem (National Center for Advancing Translational Sciences (NCATS))
G9a inh: G9a (human) methyltransferase inhibition | Potency, µM (titrated, usually from 102 µM), for inactives: at the highest dose activity, negative = inhibition, most hits filed as inhibitors | G9a H3K9 monomethylation, AlphaScreen, 2 h | 8.8% of 350,000 active | Q96KQ7; note: % is set by controls: 0 for no effect and ±100 for the full control effect; nearly all actives have a fitted effect of over 75% in size
Target sequence (Q96KQ7 913-1193 limits assumed): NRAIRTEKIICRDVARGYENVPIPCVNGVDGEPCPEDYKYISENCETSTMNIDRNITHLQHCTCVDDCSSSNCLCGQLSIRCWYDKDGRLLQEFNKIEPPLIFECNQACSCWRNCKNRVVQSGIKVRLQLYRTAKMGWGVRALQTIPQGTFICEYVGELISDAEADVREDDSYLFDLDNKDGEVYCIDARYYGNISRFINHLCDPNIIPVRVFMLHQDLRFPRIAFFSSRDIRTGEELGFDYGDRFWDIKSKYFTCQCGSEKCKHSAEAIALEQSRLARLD
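Readings reflect AlphaScreen signal from monomethyl-H3K9 antibody detection. HMT at 20 nM; substrate b-H3K9 500 nM; cofactor SAM 20 uM; 2 h RT reaction; compounds tested as titrations in qHTS with 15 min preincubation.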
BAZ2B block: blocks human BAZ2B. Q9UIF8. AlphaScreen BAZ2B-H3K14Ac peptide displacement. Potency, µM (top dose mostly 114 µM), inactives show top-dose activity change, negative = inhibition, actives largely listed as inhibitors. 4.4% of 360,000 active; note: % is set by controls: 0 for no effect and ±100 for the full control effect; nearly all actives have a fitted effect of over 60% in size
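Complex of BAZ2B and biotin-H3K14Ac (50 nM apiece) forms over 30 min at RT, then faces library compounds up to 110 uM for another 30 min; AlphaScreen beads added, 20 min dark incubation, luminescence read.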
JMJD2A Tudor inh: inhibitors of human JMJD2A Tudor domain. AlphaScreen JMJD2A-Tudor / H3K4me3 peptide binding. AID 504339. 4.4% of 390,000 active. Potency, µM (highest dose often 114 µM), for the others: top-dose activity change, negative = inhibition, actives largely listed as inhibitors. O75164; note: % is set by controls: 0 for no effect and ±100 for the full control effect; nearly all actives have a fitted effect of over 50% in size
HP1b binding inh: HP1-beta chromodomain-methylated histone interaction inhibition | P83916 | AlphaScreen HP1-beta / biotin-H3K9me3 peptide binding | Potency, µM (doses to about 114 µM), without a hit: at the highest dose activity change, negative = inhibition, actives largely listed as inhibitors | 0.56% of 390,000 active | AID 540317; note: nearly all actives have a fitted effect of over 70% in size
Target sequence (P83916 whole entry, looked up): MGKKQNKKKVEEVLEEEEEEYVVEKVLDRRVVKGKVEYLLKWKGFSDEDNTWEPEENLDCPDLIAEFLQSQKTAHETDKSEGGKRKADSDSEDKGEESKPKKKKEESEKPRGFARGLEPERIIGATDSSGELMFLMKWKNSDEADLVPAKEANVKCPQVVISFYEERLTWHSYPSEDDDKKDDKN
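HP1-beta protein (50 nM final) preincubated 30 min at room temperature with biotinylated H3(1-18)K9me3 peptide (50 nM) in PBS pH 7.4, 0.01% Tween-20, then compound added for 30 min. AlphaScreen streptavidin donor/nickel chelate acceptor beads (10 ug/mL final), 30 min dark, luminescence read.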
Sfp inh: Sfp phosphopantetheinyl transferase inhibition; AID 1490; Q9F4F7; 3.5% of 310,000 active; Biochemical Sfp PPTase activity, qHTS; Potency, µM, inactives show largest response in the series, negative = inhibition, usual class: inhibitors;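 note: the enzyme is Sfp with the accession as filed and its product quenches rhodamine fluorescence; 0% = enzyme reaction without inhibitor and -100% = no enzyme wells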
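Fluorescence-quenching assay: 15 nM Sfp-PPTase preincubated 15 min at room temperature with compound, then 5 uM rhodamine-CoA and 12.5 uM BHQ-2-labelled YbbR peptide added. Fluorescence (ex 525/em 598 nm) read at start and after 30 min; difference gives rate.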
The depositor's hits bear a star; ? = inconclusive; · = no result given; ! = not confirmed by another sample; [ ] = another dose, or the depositor's remark. The list is not random: actives were taken first. Their share in the collection is about 12%. Calls come from the whole dose curve; as a rule, active = well fitted curve in the direction sought with a large enough effect; inconclusive = small, poorly fitted or top-dose-only effect, or another doubt; inactive = no such curve, though single readings can be large; an effect the other way counts as inactive or inconclusive. Potency is the fitted concentration of half-maximal effect.

SMILES | G9a inh | BAZ2B block | JMJD2A Tudor inh | HP1b binding inh | Sfp inh
CC(C)=NOCc1ccc(-c2cc(-c3ccccc3)no2)cc1 | · | · | · | · | -11.0%
Nc1ccc(Oc2ccc3nc(-c4ccccc4)c(-c4ccc([N+](=O)[O-])cc4)nc3c2)cc1 | 31.6µM* | ? | ? | -35.8% | 18.0%
COc1cc(/C=C/c2ccc(O)cc2)cc(OC)c1 | 2.0%[59 µM] | -33.7% | -28.6% | -17.1% | 56.2µM*
Cc1ccccc1C[C@H](C(=O)O)N1C(=O)c2ccc(C(=O)O)cc2C1=O | -3.6%[12.7 µM] | -27.8% | -5.5% | · | 6.7%
COc1ccc(CN2CCN(Cc3ccc(C(F)(F)F)cc3)CC2)cc1 | 7.08µM* | 25.1µM* | 7.94µM* | ? | -29.6%
COC(=O)[C@@]1(Cc2ccc(F)cc2)[C@H]2c3cc(C(=O)N4CCCC4)n(CCN4CNCC4=O)c3C[C@H]2CN1C(=O)c1ccccc1 | · | · | · | · | -1.6%
COc1cccc(-c2nn(C)c3sc(C(=O)N4CCN(c5cccc(C(F)(F)F)c5)CC4)cc23)c1 | -32.4%[59 µM] | · | -29.0% | 4.7% | ·
Cc1cccc(Sc2c([N+](=O)[O-])ncn2C)c1 | 32.2% | -27.7%[57.1 µM] | -23.8% | 10.1% | -2.6%
COc1ccc(Nc2ncc(C(=O)Nc3cccc(Cl)c3)c3ccccc23)cc1 | -3.7%[59 µM] | 79.4µM* | 79.4µM* | 6.5% | ·
COc1ccc(C)cc1Nc1n[n+](-c2ccccc2)c(-c2cc([N+](=O)[O-])cc(OC)c2O)s1 | 31.6µM* | ? | ? | -1.7% | 22.4µM*
O=S(=O)(c1cccc(-c2csc(N/N=C/c3ccco3)n2)c1)N1CCOCC1 | 44.7µM* | ? | ? | -15.2% | 2.4%
COc1cc(OC)cc(C(=O)Nc2ccccc2-c2nnn(CC(=O)Nc3cc(C)on3)n2)c1 | -3.2%[59 µM] | -9.8% | -3.9% | 12.4% | ?
Oc1ccc(NC(=S)N=Nc2c(O)[nH]c3ccc(Br)cc23)cc1 | ? | 20µM* | 31.6µM* | ? | -14.3%
N#CCC(=O)NNC(=S)NC(=O)C(c1ccccc1)c1ccccc1 | -5.4% | -6.6% | -14.1% | 38.1% | 6.4%
Oc1c(C(c2ccc(Cl)cc2)N2CCCC2)sc2nc(-c3ccco3)nn12 (stereo not drawn) | ? | ? | -9.4% | 23.6% | ·
COc1ccc(C(CC(=O)N2CCOCC2)c2c(OC)cc(OC)c3c(-c4ccccc4)cc(=O)oc23)cc1 (stereo not drawn) | -16.9%[59 µM] | 56.2µM* | 56.2µM* | 8.7% | -14.0%
Cc1ccccc1C(=O)Nc1nnc(S(=O)(=O)N(C)Cc2ccc(Cl)cc2)s1 | -28.5%[59 µM] | -6.8% | -6.2% | 36.7% | ·
Cc1ccc(NC(=O)C2COc3ccccc3O2)cc1C (stereo not drawn) | · | -2.4% | 10.9% | 44.5% | -3.5%
Cc1c(NC(=O)CSc2nc3ccccc3s2)c(=O)n(-c2ccccc2)n1C | 50.1µM* | 7.2% | -4.1% | 40.8% | -21.9%
O=C(O)Cn1c(P(=O)(O)c2ccccc2)nc2ccccc21 | 31.6µM* | ? | 35.5µM* | -11.6% | -27.6%
COc1ccc(CCNC(=O)c2ccc(-c3ccc([N+](=O)[O-])cc3Cl)o2)cc1 | 35.5µM* | -34.0% | ? | -12.0% | 50.1µM*
CSc1ccc(CNCc2ccco2)cc1 | ? | -30.6% | -17.9% | 15.6% | 10.2%
CC(C)C(=O)NC(=S)Nc1ccccc1C(=O)NC1CCCCC1 | 50.1µM* | -5.2% | -18.9% | -2.4% | 5.4%
COc1ccccc1NS(=O)(=O)c1ccc(OC)c([N+](=O)[O-])c1 | 2.8% | -12.9% | -22.5% | -7.5% | 12.9%
CCOP(=O)(O)c1ccccc1OCCOc1ccccc1P(=O)(O)OCC | 44.7µM* | ? | -16.7% | 81.1% | -6.5%
SMILES | G9a inh | BAZ2B block | JMJD2A Tudor inh | HP1b binding inh | Sfp inh
CC(CNc1ccc(Cl)cc1)(CNc1ccc(Cl)cc1)[N+](=O)[O-] | · | · | -8.3% | 11.2% | ·
COC(=O)N1[C@H](Cc2ccccc2)C=C[C@]1(C)C(=O)NCc1ccc(N(C)C)cc1 | · | · | · | · | -2.7%
O=C(O)CNS(=O)(=O)c1ccc2[nH]c(=O)c(=O)[nH]c2c1 | 56.2µM* | -5.3% | -15.0% | 18.9% | 6.6%
CCOc1ccccc1-c1nnc2n1N=C(c1c(OC)cccc1OC)CS2 | · | · | -9.0% | · | -19.1%
Fc1cccc(CSc2ccc(-c3ccco3)nn2)c1 | ? | -35.8% | -11.8% | 32.1% | 15.8µM*
COc1cccc(CNC(=O)CCCN2C(=O)C(c3ccccc3)Oc3cccnc32)c1OC (stereo not drawn) | 0.8%[59 µM] | -14.3% | -5.5% | 21.3% | 6.1%
N#C/C(C(N)=O)=c1/ccc2c(c1)N1C3=C(CCCC3)CC3CCCCC31N=2 (stereo not drawn) | 3.98µM* | 3.55µM* | 6.31µM* | 10µM* | ?
CN(C)c1ccc(-c2cc(NCc3ccccc3)ncn2)cc1 | · | · | · | · | -10.1%
O=C(CC(=O)c1ccccc1)Nc1ccccc1C(F)(F)F | -4.1%[12.7 µM] | ? | -13.6% | 17.8% | 14.1%
O=C(c1cccc(-n2cccc2)c1)N1CCN(S(=O)(=O)c2c(F)cccc2F)CC1 | 67.1% | 2.3% | 35.5µM* | ? | 11.9%
Cc1cccc(C)c1NC(=O)CN(C)C(=O)CSCc1c(C)noc1C | 2.3%[12.7 µM] | 4.8% | -1.4% | 15.0% | ·
O=c1c(CCc2ccccc2)nc2cnc(N3CCNCC3)nc2n1CCc1ccccc1 | 6.7%[12.7 µM] | · | · | · | 39.8µM*
CCOc1cc(-c2sc(Nc3ccccc3)n[n+]2-c2ccc(F)cc2)ccc1OC | · | -4.5% | ? | 37.7% | 3.3%
CN(C)c1ccc(NC(=O)CCN2CCN(c3ccccn3)CC2)cc1 | 50.1µM* | -28.8% | -32.4% | 3.3% | -4.8%
Cc1ccc2sc(N(CCCN(C)C)C(=O)c3ccc(S(=O)(=O)N(C)Cc4ccccc4)cc3)nc2c1C | 10µM* | 2.9% | ? | ? | ·
CC(C)CCNC(=O)C1CCC(CNS(=O)(=O)c2cccc3nsnc23)CC1 (stereo not drawn) | -0.4%[59 µM] | 1.7% | -19.4% | 32.3% | 1.7%
N#Cc1ccccc1OC[C@H](O)CNCCNC(=O)Nc1ccccc1 | · | · | · | · | 2.2%
COc1cccc(CNCc2ccccn2)c1OC | 5.7% | ? | 56.2µM* | 22.6% | -11.2%
COCCCNC(=S)N/N=C/c1ccc2ccccc2c1 | 50.1µM* | ? | -32.7% | 13.5% | -12.1%
COc1ccc(C)cc1-n1c(=O)c2ccccc2c2ccccc2c1=O | 17.8µM* | ? | -6.5% | 27.7% | 9.8%
Oc1cccc(Nc2ccccc2)c1 | -4.4%[0.501 µM] | ? | -31.0% | -9.5% | ·
NC(=O)N/N=C/c1ccc(N2CCOCC2)s1 | 3.16µM* | -36.1% | -22.8% | 9.4% | 79.4µM*
Cc1n[nH]c(=O)c2c(NC(=O)COC(=O)COc3cccc(Br)c3)oc(C)c12 | 17.8µM* | 0.5% | -12.8% | 54.8% | ·
Cc1cc(C)c(NC(=O)c2c[nH]c(=S)n2-c2ccc(F)cc2)c(C)c1 | 2.82µM* | -21.1% | ? | 27.8% | -11.0%
